Source: PubChem
Most compounds without a hit are left out; they make up all but 2% or so of the library.
Platelet DG rel = modulates dense granule release in human platelets; inhibition, %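 (compounds screened at 7.5 µM in platelet-rich plasma)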; AID 1663; 300,000 tested, 0.22% active; human platelet-rich plasma, SFLLRN dense granule ATP release, luminescence;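 active = mean replicate score, as percent of positive control, at or above 50; inconclusive = mean below 50 but at least one replicate at or above 50; inactive = mean and every replicate below 50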
SKKanGAS inh = inhibitors of SKKanGAS S. pyogenes growth in kanamycin (SK-promoter or general growth effect); BacTiter-Glo, 6 h; inhibition, % at 7.5 µM; 300,000 tested, 1.3% active;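 active = mean replicate score, as percent of positive control median, at least 50; inconclusive = mean below 50 but one replicate at or above 50; inactive = mean and every replicate below 50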;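 also: strain carries kanamycin resistance gene driven by streptokinase promoter and grows in 40 µg/ml kanamycin; loss of luminescence reflects streptokinase promoter inhibition or plain growth inhibition; 0% = median of DMSO wells and 100% = positive control at its reference dose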
PolyA inh = blocks polyadenylation in yeast reporter cells; 300,000 tested, 0.02% active; S. cerevisiae SKY197-pL101 polyadenylation reporter, beta-gal luminescence; efflux-impaired pdr1/pdr3 knockout yeast; score 100 = 6 SD above DMSO; activity score, % at 12 µM;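 active = lowest replicate activity score at least 50, where 100 means six control SD above control mean; inconclusive = lowest score under 50 but half or more replicates reach 50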;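 also: yeast exposed to compound for 9 h at 30 °C; higher score means more reporter readthrough which indicates perturbed polyadenylation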
Yeast superoxide = caloric restriction mimetics inhibiting age-related superoxide in yeast. S. cerevisiae aged cells, superoxide DHE fluorescence; hits give low values. superoxide response (% of plate mean), % at 10 µM. 330,000 tested, 0.18% active. AID 2690;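 active = superoxide response under a set limit, about three screen SD below normal, cut at about 65% in these data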;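 also: yeast aged for seven days with compound at 30 °C before DHE staining; 100% = average MFI of all compound-treated wells on the plate with controls excluded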
Calb FLC = affects C. albicans growth with fluconazole | C. albicans CaCi-2 (fluconazole-resistant clinical isolate) + fluconazole, Alamar Blue growth, 48 h | growth inhibition, % (concentration not given with the values) | 300,000 tested, 0.57% active | AID 1979;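 active = growth inhibition above about 58% in most replicates, limit read from the data, passing the limit was not always enough; inconclusive = exactly half the replicates above a set limit; inactive = most replicates below a set limit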;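 also: all wells also contain fluconazole at 8 µg/ml as a sub-toxic cotreatment; 0% = median of DMSO wells and 100% = median of geldanamycin control wells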
* hit, by the source's call; ? = inconclusive; . = no result given.

SMILES	Platelet DG rel	SKKanGAS inh	PolyA inh	Yeast superoxide	Calb FLC
CCC(=O)NC(c1cccs1)c1cc([N+](=O)[O-])c2cccnc2c1O (stereo unspecified)	6	47	-15	86	86*
O=c1cc(-c2ccc(O)c(-c3c(O)cc(O)c4c(=O)cc(-c5ccc(O)cc5)oc34)c2)oc2cc(O)cc(O)c12	7	62*	18	96	-5
O=C(Nc1ccc(OCC(F)(F)C(F)F)c(C(F)(F)F)c1)c1ccccc1	-2	9	-23	110	12
CCOC(=O)N1CCC(NC(=O)CC2C(=O)NCCN2Cc2cccc(F)c2F)CC1 (stereo unspecified)	2	-5	0	97	-2
Cc1cc(O)c(C(C)C)cc1C1(c2cc(C(C)C)c(O)cc2C)OC(=O)c2ccccc21	-10	84*	-1	99	2
Cc1cc(C)n2nc(SCCOc3ccccc3F)nc2n1	-6	3	18	101	8
O=C(O)C1CCC(Cn2c(SCc3cc(=O)n4cc(Br)ccc4n3)nc3ccsc3c2=O)CC1 (stereo unspecified)	-2	35	1	104	41
CCc1ccc(/C=N/NC(=O)c2nnn(-c3nonc3N)c2CN2CCOCC2)cc1	50*	0	-23	112	-14
O=C1CCSc2ccc(Cl)cc2N1Cc1ccc(Cl)cc1	-40	53*	0	113	9
COc1ccc(-c2sc3ccc(OC)cc3c2C#CCCO)cc1	5	97*	-20	114	3
O=C(CP(=O)(c1ccccc1)c1ccccc1)N/N=C/c1cc(Br)cc(Br)c1O	-2	102*	-22	129	1
COc1cc(Br)c(CN2C(=O)NC3(CCCCCC3)C2=O)cc1OC	-22	-14	8	110	0
CCSc1ncc(Cl)c(C(=O)Nc2ccccc2OC)n1	-6	-1	-8	100	-4
Cc1ccc2c(c1)c1c(c(=O)n(-c3ccccc3C)c(=O)n1CC(=O)NCC1CCCO1)n2C (stereo unspecified)	-14	2	-6	78	?
Nc1nc(CCl)nc(Nc2ccccc2)n1	-3	2	-3	94	-2
Oc1ccc(Cl)cc1CNc1cccc2cccnc12	-3	57*	-34	104	2
CCCCCCOc1ccc(/C(N)=N/O)cc1	-5	-12	-6	99	2
Cc1ccc(S(=O)(=O)Nc2cccc(-c3ccc(N4CCCCCC4)nn3)c2)cc1	-12	10	4	71	1
COC(=O)[C@H](CCSC)NC(=O)Cn1cnc2c(SC)nc(N)nc21	.	.	.	99	.
O=C1CC(c2ccccc2Oc2cccc(Cl)c2)C(n2cncn2)C(=O)C1C1NCCc2ccccc21 (stereo unspecified)	29	28	4	95	-4
COc1cc2c(O)c3c(c(-c4ccc5c(c4)OCO5)c2cc1OC)C(=O)OC3	1	-13	24	111	82*
Cc1ccnc(N2C(=O)c3ccccc3C2O)c1 (stereo unspecified)	69*	16	-2	104	-4
CN(C)S(=O)(=O)c1cccc(NC(=O)Cc2ccc(-c3ccccc3)cc2)c1	11	12	8	110	-3
CCOc1ccc(NS(=O)(=O)c2c(C)nc3sc(CC)nn3c2=O)cc1	.	.	.	103	.
CC(C(=O)Nc1cc([N+](=O)[O-])ccc1Cl)N1CCN(c2ccccc2)CC1 (stereo unspecified)	10	7	-6	103	11
SMILES	Platelet DG rel	SKKanGAS inh	PolyA inh	Yeast superoxide	Calb FLC
CN1/C(=C\C(=O)Nc2ccc(F)cc2)C(C)(C)c2ccccc21	-33	7	15	80	15
CCOc1ccc(N/C=C/C(=O)c2ccccc2)c([N+](=O)[O-])c1	85*	5	-4	97	-4
Cc1ccccc1/C=N/NC(=O)Cc1ccc(Cl)cc1	-2	-1	0	100	-9
Fc1cccc2sc(Nc3nnc(-c4ccco4)o3)nc12	-4	72*	14	93	85*
O=C(O)/C=C/c1cccc(NC(=O)c2ccccc2)c1	64*	10	-5	96	-9
Cc1cccc(C(=O)NNC(=S)NC(=O)c2ccccc2)c1	-6	96*	-43	214	1
CCCc1ccc(Oc2c(-c3ccc(O)c(C)c3O)n[nH]c2C)cc1	-5	95*	-25	107	-21
COc1ccc(Cl)cc1/C=C/c1ccc2cccc(O)c2n1	-1	89*	2	84	11
CCN(C[C@H]1N[C@@](C)(C(=O)OC)[C@H]2C(=O)N(C)C(=O)[C@@H]12)C(=O)Nc1ccc(C(F)(F)F)cc1	.	.	.	101	.
COc1ccc2oc(=O)c(-c3csc(Nc4ccc(O)cc4)n3)cc2c1	-1	104*	-28	100	-6
CC(=O)c1c(C)[nH]c(C(=O)COC(=O)c2ccc(Cl)nc2)c1C	.	.	.	74	.
O=C(CN1CCN(c2ccccn2)CC1)Nc1ccc(Oc2ccccc2)cc1	-8	-2	-4	81	15
O=S(=O)(c1ccc(Br)s1)N1CCC2(CC1)OCCO2	-6	-4	-16	109	5
COc1ccc(-c2nc3cnccn3c2NCc2ccccc2)cc1SC1CCCCC1	-2	55*	0	114	24
CCn1c(C(=O)N2CCC(C(=O)NCCCSC3CCCCC3)CC2)cc2sccc21	69*	1	8	86	-6
CC1=NN2C(=N)/C(=C\c3cc(C)n(-c4cccc(C)c4)c3C)C(=O)N=C2S1	8	36	2	101	-15
COc1ccc(S(=O)(=O)NCC(c2ccc(F)cc2)N2CCN(C)CC2)cc1 (stereo unspecified)	2	50*	-11	102	-1
COc1cc(C(=O)NNC(=O)c2cc(S(=O)(=O)N(C)C)ccc2N2CCCC2)cc(OC)c1OC	.	.	.	93	.
COc1ccc(OC)c(NC(=O)COC(=O)CCCN=C2NS(=O)(=O)c3ccccc32)c1	.	.	.	77	.
CCOc1cccc(/C=N/NC(=S)Nc2ccccc2[N+](=O)[O-])c1O	-14	73*	14	97	-20
CS(=O)(=O)c1ccc([C@@H](O)[C@@H](CO)NC(=O)C(Cl)Cl)cc1	7	108*	-6	93	17
N#Cc1ccc(NC(=O)Nc2ccc(Cl)cc2)cc1	3	55*	-13	100	53
CC(C)CC(=O)Nc1ncc([N+](=O)[O-])s1	-13	5	-18	86	-2
CC(=O)c1c(COC(=O)c2ccc(Cl)cc2)nc2ccccc2[n+]1[O-]	-15	-23	90*	95	0
